Shown are actives, neighbours in structure and some others; about 4.3% of the full set was active somewhere.
uPA surface inh – inhibitors of cell surface uPA generation; AID 540303; Potency, µM (doses to about 38.3 µM), for the others: at the highest dose activity change, negative = inhibition, actives largely listed as inhibitors; 330,000 compounds, 0.31% hits; cell surface uPA generation assay, qHTS; active means well fitted inhibition curve with a large enough effect; inconclusive means small, poorly fitted or top-dose-only effect; inactive means no such curve, though single readings can be large or run the other way; tested in mouse RAW 264.7 cells; further: potency means the concentration at half of the fitted maximal effect; on the % scale 0 is the no-effect control and ±100 the full control effect; nearly all actives have a fitted effect of over 55% in size
SW480 rereplic – DNA re-replication induction in SW480 cells. SW480 DNA re-replication, Hoechst DNA content imaging, 48 h. Potency, µM (titrated, usually from 46.1 µM), inactives show at the highest dose re-replication activation, hits mostly activators. 340,000 compounds, 1.8% hits; further: potency means the concentration at half of the fitted maximal effect; % of control where 0% means no effect; nearly all actives have a fitted effect of over 55% in size
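Compounds, transferred as 23 nL by pin tool, were incubated with cells for 48 hr; DNA content per nucleus was then quantified by Hoechst staining and fluorescence plate imaging.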
Giardia killer – Giardia lamblia killing; Giardia lamblia trophozoite viability; activity change, % at 7.66 µM, hits read low; 340,000 compounds, 0.15% hits; AID 540267; in the data active means activity change below about -80%; inconclusive means between about -30% and that limit;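 further: parasites exposed to compound for two days anaerobically before the ATP read; on the % scale 0 is the no-effect control and ±100 the full control effect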
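Trophozoites 100 cells/well + cpd; 48 hrs, 37 deg C, anaerobic. ATPLite 1-Step added, 15-30 min RT, luminescence read (ATP-based viability).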
MCF10A rerep – induces DNA re-replication in MCF 10a normal breast cells. 350,000 compounds, 2.9% hits. AID 624296. MCF 10A DNA re-replication, Hoechst nuclear intensity, 48 h. Potency, µM (doses to about 46.1 µM), for the others: at the highest dose activity, positive = re-replication, hits mostly activators; further: potency means the concentration at half of the fitted maximal effect; % of control where 0% means no effect; nearly all actives have a fitted effect of over 50% in size
An asterisk follows results filed as active; ? = inconclusive; nt = not tested or not shown; ! = repeats disagree; [ ] = another dose, or the depositor's remark. Unless noted, the call rests on the fitted dose curve; in most records, active means well fitted activation curve with a large enough effect; inconclusive means small, poorly fitted or top-dose-only effect; inactive means no such curve, though single readings can be large or run the other way.

SMILES	uPA surface inh	SW480 rereplic	Giardia killer	MCF10A rerep
O=C(c1ccc2c(Cl)c3c(nc2c1)CCCC3)N1CCC(N2CCCCC2)CC1	10µM*	?	-0.7	14.6%
CCc1ccc2c(c1)Sc1ccccc1CC2N1CCN(C)CC1 (configuration not stated)	-28.5%	25.9µM*	5.8	?
Cc1ccc2[nH]c(C(=O)N/N=C/c3ccccc3O)c(C)c2c1	3.55µM*	24.0%	20.1	18.2%
Cc1[nH]c2ccc(OC(F)(F)F)cc2c1CCNCc1cccc([N+](=O)[O-])c1	-0.9%	?	16.8	?
Clc1ccc(CC[C@H](Cn2ccnc2)Sc2c(Cl)cccc2Cl)cc1	nt	-3.9%[20.6 µM]	nt	11.0%[20.6 µM]
C1=NCCc2c1[nH]c1ccccc21	-4.4%	4.11µM*	11.2	16.4µM*
COP(=O)(OC)OC=C(Cl)Cl	nt	13.3µM*	nt	11.9µM*
O=c1[nH]c(=S)n(-c2ccc(Cl)cc2)c(O)c1C=Nc1ccc(N2CCOCC2)cc1	-1.7%	-2.8%	-3.9	19.4%
O=C(Nc1ncc([N+](=O)[O-])s1)c1cccs1	?	-65.7%	-87.0*	?
COc1ccc(NC(=O)c2cccs2)cc1C(=O)N1CCN(c2ccccc2)CC1	?	?	-20.7	?
COC(=O)c1cc(=O)n(Cc2ccco2)c(=Nc2ccc(F)c(Cl)c2)s1	10µM*	?	-22.0	7.31µM*
CC(C)C[C@@H](C(=O)NC1CCN(Cc2ccccc2)CC1)N1C(=O)N2CCc3c([nH]c4ccccc34)[C@@]2(C)C1=O	?	?	-27.4	4.4%
CN1CCN(c2ccc([N+](=O)[O-])c(N3CCCCC3)c2)CC1	-7.5%	-4.4%	11.4	?
CCCC(C)(COC(N)=O)COC(=O)NC1CC1 (configuration not stated)	nt	-1.4%	nt	-5.5%
CN1CCN(c2ccc([N+](=O)[O-])c3cccnc23)CC1	9.4%	-2.6%	-83.6*	12.0%
c1cc2c(c(N3CCNCC3)c1)OCCO2	nt	-1.3%	nt	4.2%
Fc1ccc(C[n+]2c(-c3ccccc3)cc(-c3ccccc3)cc2-c2ccccc2)cc1	8.91µM*	3.5%	-2.3	-30.8%
Cn1c(=O)oc2cc(S(=O)(=O)N3CCCc4ccccc43)ccc21	2.24µM*	?	4.3	2.59µM*
CC(C)[C@]1(O)[C@@H](OC(=O)c2ccc[nH]2)[C@@]2(O)[C@@]3(C)C[C@]4(O)O[C@@]5([C@H](O)[C@@H](C)CC[C@]35O)[C@@]2(O)C41C	nt	nt	-25.5	nt
C[N+](C)(C)CC1CCCC(C[N+](C)(C)C)C1=O (configuration not stated)	-8.9%	?	11.8	?
Cn1c(=O)oc2cc(S(=O)(=O)N3CCc4ccccc43)ccc21	-8.2%	-2.9%	24.6	?
O=C(O)[C@@H]1C[C@H]2C[C@@H](CP(=O)(O)O)CC[C@H]2CN1	nt	nt	7.1	nt
Cc1cc(C)c2sc(NC(=O)c3ccc([N+](=O)[O-])o3)nc2c1	?	?	-81.2*	20.6µM*
CCC(=O)Nc1ccc(C(=O)OCc2ccccc2Cl)cc1	2.1%	1.5%	9.7	?
Cc1ccc(N/C(N)=N/c2nc(CSc3nnc(C)s3)cc(=O)[nH]2)c(C)c1	3.55µM*	?	37.4	5.8µM*
SMILES	uPA surface inh	SW480 rereplic	Giardia killer	MCF10A rerep
C=CC[C@@H](Cc1ccc(F)cc1)C(=O)OC[C@H]1CCCN1C(=O)[C@H](CC=C)CC(=O)N[C@H](CO)Cc1ccccc1	23.7%	5.9%	3.1	-1.8%
Fc1ccc(C2=CCN(C(c3ccc(Cl)cc3)c3nnnn3Cc3ccccc3)CC2)cc1 (configuration not stated)	10.4%	17.2%	16.1	3.5%
C=C1Nc2ccccc2C(=O)N1c1ccccc1C	nt	-5.8%	nt	6.1%
Clc1cccc(Cl)c1/C=C/c1ccn[nH]1	?	?	-29.8	?
CCOc1c(Cl)cc(CNCCc2c[nH]c3ccccc23)cc1OC	12.3%	?	17.6	18.4µM*
Clc1ccccc1CN1CCN(c2ccccc2)CC1	17.8%	?	-12.9	?
O=C(c1cccn2c(=O)c3cc(Br)ccc3nc12)N1CCC2(CC1)OCCO2	nt	-14.4%	-7.1	-3.2%
Oc1ccccc1/C=N/NP(=S)(c1ccccc1)c1ccccc1	4.7%	-14.8%	-10.5	18.4%
N#Cc1ncc(N=Cc2ccc(N(CCCl)CCCl)cc2)s1	-10.7%	?	-25.2	20.6µM*
C=CC(=O)Nc1sc2c(c1C(N)=O)CCCC2	?	?	-0.5	20.6µM*
CCCCOP(=O)(c1ccc(N(C)C)cc1)C(Nc1ccccc1)c1ccccc1 (configuration not stated)	-5.9%	?	14.0	20.6µM*
C[C@]12CC[C@@H]3c4ccc(O)cc4C(=O)C[C@H]3[C@@H]1CC[C@@H]2O	-20.1%	-38.5%	-11.3	-5.7%
COC(=O)c1sccc1NC(=O)c1ccc(C#N)cc1	-62.3%	?	-21.8	5.0%
Cc1nn(Cc2ccccc2Cl)c(Cl)c1C(=O)O	3.2%	2.5%	10.1	-4.1%
Cc1[nH]nc2ccc(-c3cncc(OC[C@@H](N)Cc4c[nH]c5ccccc45)c3)cc12	?	?	-8.3	2.31µM*
CCOC(=O)c1c(NC(NC(=O)CF)C(Cl)(Cl)Cl)sc2c1CCCC2 (configuration not stated)	-0.3%	-5.0%	-10.9	?
Cc1cccc(C(=O)NC2CC3CCCC(C2)N3Cc2ccccc2)c1 (configuration not stated)	-0.3%	?	8.8	-14.4%
Cc1nn(C)cc1/C=C1/CC2C3CC=C4CC(O)CCC4(C)C3CCC2(C)C1=O (configuration not stated)	6.2%	-16.0%	7.7	?
C[N+](C)(C)CC1CCCc2ccccc2C1=O (configuration not stated)	-9.6%	15.6%	8.3	13µM*
COc1ccc2c(c1)C(c1ccc(N(CCCl)CCCl)cc1)=NCC2	-9.6%	?	-0.2	13µM*
CCN[C@]1(c2cccs2)CCCCC1=O	nt	0.8%[20.6 µM]	nt	-0.1%[20.6 µM]
Cc1cc(=O)oc2cc3c(cc12)CCCN3	8.1%	?	40.2	7.31µM*
CC12CCC3c4ccc(OC(=O)N(CCCl)CCCl)cc4CCC3C1CCC2O (configuration not stated)	-16.7%	?	-2.7	20.6µM*
CCN1C(=O)C(=C/C=C/c2ccco2)C(=O)N(CC)C1=S	-4.0%	5.0%	5.5	0.0%
CCOc1cc2c(cc1OCC)-n1cccc1C(c1cccc(OCC)c1O)NC2 (configuration not stated)	-1.7%	0.8%	?	18.4µM*
COc1cc(C(=O)N/N=C/c2ccc(OC(=O)N3CCOCC3)cc2)cc(OC)c1OC	?	20.6µM*	-0.6	6.51µM*
